This passage reports Potency and max response results from PubChem BioAssay (NCATS).

Inconclusive results are not listed. A number with no mark means an inactive call. Activity calls are given as the source filed them. Calls come from the whole dose curve; as a rule, active = well fitted inhibition curve with a large enough effect; inconclusive = small, poorly fitted or top-dose-only effect; inactive = flat fitted curve, though single readings scatter.
% is set by controls: 0 for no effect and ±100 for the full control effect; potency is the fitted concentration of half-maximal effect.

This test has as its system KB-3-1. Description: Cytotoxic Profiling of Annotated Libraries Using Quantitative High-Throughput Screening (AID 1296008). Note: nearly all actives have a fitted effect of over 60% in size. As to conditions: Five cell lines viability, CellTiter-Glo ATP luminescence, 48-72 h; max response: active compounds read low. In a few lines: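 Cytotoxicity was measured as CellTiter-Glo ATP luminescence, read after 10 min at room temperature. Compound treatment of the cells lasted 48 or 72 hr at 37 degrees Celsius in a qHTS format.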
With `CN(C)c1ccc(C(=C2C=CC(=[N+](C)C)C=C2)c2c(O)c(S(=O)(=O)[O-])cc3cc(S(=O)(=O)O)ccc23)cc1`, the Potency was 14.6 µM (active). Consider `CCN(CC)CCOC[C@H]1O[C@@H](O)[C@H](OCCN(CC)CC)[C@@H](O)[C@@H]1O`, for which the max response was 8.48%. As to `CC(C)(CO)[C@@H](O)C(=O)NCCC(=O)NCCSSCCNC(=O)CCNC(=O)[C@H](O)C(C)(C)CO`, the max response was -0.241%.

For the compound `NC(=O)OCC(O)COc1ccc(Cl)cc1` (stereo not drawn), the max response is 15.4%. Still for that read-out and setting: the figure for `C=CC1=C(C(=O)O)N2C(=O)[C@@H](NC(=O)/C(=N/OCC(=O)O)c3csc(N)n3)[C@H]2SC1` (stereo in doubt) is -4.79%. For `[O-][N+](=Nc1ccccc1)c1ccccc1`, the max response is -7.74%. For the compound `CCOC(=S)SSC(=S)OCC`, the max response was 4.67%. On the same count and under the same terms, the figure for `ClC(Cl)Cl` is 3.29%.
